PubChem BioAssay (NCATS)
Results filed as inconclusive are left out. Activity calls are given as the source filed them. Calls follow the shape of the dose curve; as a rule, active = well fitted cell-killing curve with a large enough effect; inconclusive = small, poorly fitted or top-dose-only effect, or effect the other way; inactive = flat fitted curve, though single readings scatter.

What was measured:
Assay in all cases: Primary qHTS to identify gynecologic anti-cancer compounds using libraries of approved drugs and bioactive compounds (AID 1345084); also: nearly all actives have a fitted effect of over 55% in size
Conditions in all cases: Gynecologic cancer cell panel viability, ATPlite luminescence, 48 h; series mostly up to 57.5 µM
OV90 = system: OV90
How it was run: (§1)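 48 h compound exposure at 37 C, 5% CO2; five-point qHTS. ATPlite luminescence readout of cell ATP.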

PA-1 = system: PA-1
How it was run: as §1

SKOV3 = system: SKOV3
How it was run: as §1

Tov-21-G = system: Tov-21-G
How it was run: as §1

Tov112D = system: Tov112D
How it was run: as §1
% is scaled to controls: 0 for no effect and ±100 for the full control effect.

COC(=O)[C@H](Cc1cccc(C(=N)N)c1)[C@@H](C)NC(=O)c1ccc(-c2cc[n+]([O-])cc2)cc1
inactive: Potency (OV90) | Potency (PA-1) | Potency (SKOV3) | Potency (Tov-21-G) | Potency (Tov112D)

CC(C)(O)[C@@H]1CC[C@]2(CO)[C@@H](O)CC[C@](C)(O)[C@H]2[C@@H]1O[C@@H]1O[C@H](CO)[C@@H](O)[C@H](O)[C@H]1O
inactive: Potency (OV90) | Potency (PA-1) | Potency (SKOV3) | Potency (Tov-21-G) | Potency (Tov112D)

C/C=C(/C)C(=O)OC1CC(C)(C)CC2C3=CCC4C5(C)CCC(OC6OC(C)C(OC7OC(C(=O)O)C(O)C(OC8OC(CO)C(O)C(O)C8OC8OC(CO)C(O)C(O)C8O)C7O)C(O)C6O)C(C)(C)C5CCC4(C)C3(C)C(OC(=O)/C=C/C=C/C=C/CCC)C(OC(C)=O)C12CO (stereo not given)
inactive: activity change, negative = cytotoxicity (OV90) -14.1% [at 6.55 µM] | activity change, negative = cytotoxicity (PA-1) -0.509% [at 6.55 µM] | activity change, negative = cytotoxicity (SKOV3) -20.2% [at 6.55 µM] | activity change, negative = cytotoxicity (Tov-21-G) -0.72% [at 6.55 µM] | activity change, negative = cytotoxicity (Tov112D) 1.97% [at 6.55 µM]

O=C(O)CCc1c(C(=O)O)[nH]c2cc(Cl)cc(Cl)c12
inactive: Potency (OV90) | Potency (PA-1) | Potency (SKOV3) | Potency (Tov-21-G) | Potency (Tov112D)

O=C(O)c1ccnc2cc(C(OCC3CCC(F)(F)CC3)c3ccccc3Cl)[nH]c12 (stereo not given)
inactive: Potency (OV90) | Potency (PA-1) | Potency (SKOV3) | Potency (Tov-21-G) | Potency (Tov112D)

NC[C@H]1CCC[C@@H](CNC(=O)[C@@H](Cc2c[nH]c3ccccc23)NC(=O)N2CCC3(C=Cc4ccccc43)CC2)C1
inactive: Potency (OV90) | Potency (PA-1) | Potency (SKOV3) | Potency (Tov-21-G) | Potency (Tov112D)

COc1cc([C@H]2OC[C@](O)(Cc3ccc(O[C@@H]4O[C@H](CO)[C@@H](O)[C@H](O)[C@H]4O)c(OC)c3)[C@@H]2CO)ccc1O
inactive: Potency (OV90) | Potency (PA-1) | Potency (SKOV3) | Potency (Tov-21-G) | Potency (Tov112D)

C=C1CCC2[C@](C)(CCC[C@]2(C)C(=O)O)[C@H]1CC/C(C)=C/C(=O)OC (stereo not given in full)
inactive: Potency (OV90) | Potency (PA-1) | Potency (SKOV3) | Potency (Tov-21-G) | Potency (Tov112D)

COC1OC(O)C2(CCC3(O2)C(C)CC2OC(=O)C4(C)CCCC3(C)C24)C1O (stereo not given)
inactive: Potency (OV90) | Potency (PA-1) | Potency (SKOV3) | Potency (Tov-21-G) | Potency (Tov112D)

C=C1C(=O)OC2CC(COC(=O)C(C)C)=C(C(C)CCCOC(C)=O)[C@@H](OC(C)=O)C12 (stereo not given in full)
inactive: Potency (OV90) | Potency (PA-1) | Potency (SKOV3) | Potency (Tov-21-G) | Potency (Tov112D)

CC1(C)CC[C@]2(C(=O)O[C@@H]3O[C@H](CO[C@@H]4O[C@H](CO)[C@@H](O)[C@H](O)[C@H]4O)[C@@H](O)[C@H](O[C@@H]4O[C@H](CO)[C@@H](O)[C@H](O)[C@H]4O)[C@H]3O)CC[C@]3(C)C(=CCC4[C@@]5(C)CC[C@H](O[C@@H]6OC[C@@H](O)[C@H](O)[C@H]6O)[C@@](C)(C(=O)O)C5CC[C@]43C)[C@@H]2C1 (stereo not given in full)
inactive: activity change, negative = cytotoxicity (OV90) 1.75% [at 11.6 µM] | activity change, negative = cytotoxicity (PA-1) 0.621% [at 11.6 µM] | activity change, negative = cytotoxicity (SKOV3) 10.7% [at 11.6 µM] | activity change, negative = cytotoxicity (Tov-21-G) 10.6% [at 11.6 µM] | activity change, negative = cytotoxicity (Tov112D) 3.57% [at 11.6 µM]

CC1CC=C2C1CC1(O)C(=O)CC2(C)C1(C)CO (stereo not given)
inactive: Potency (OV90) | Potency (PA-1) | Potency (SKOV3) | Potency (Tov-21-G) | Potency (Tov112D)

CCC(C)/C=C(C)/C=C/C1=CC2=C(Cl)C(=O)C(C)(OC(C)=O)C(=O)C2=CN1C(CCC(=O)O)C(=O)O (stereo not given)
inactive: Potency (OV90) | Potency (PA-1) | Potency (SKOV3) | Potency (Tov-21-G) | Potency (Tov112D)

O=C(O)CC1CCC(c2ccc(NC(=O)c3nnc(Nc4ccc(F)c(F)c4)o3)cc2)CC1 (stereo not given)
inactive: Potency (OV90) | Potency (PA-1) | Potency (SKOV3) | Potency (Tov-21-G) | Potency (Tov112D)

CC1CCC2(C(=O)OC3OC(CO)C(O)C(O)C3O)CCC3(C)C(=CCC4C5(C)CCC(O)C(C)(CO)C5CCC43C)C2C1(C)O (stereo not given)
inactive: Potency (OV90) | Potency (PA-1) | Potency (SKOV3) | Potency (Tov-21-G) | Potency (Tov112D)

CCNC(=O)OC1CCN(c2nncc3cc(OC)c(OC)cc23)CC1
inactive: Potency (OV90) | Potency (PA-1) | Potency (SKOV3) | Potency (Tov-21-G) | Potency (Tov112D)

O=C(Cc1ccc(Cl)cc1)Nc1cnccc1C(=O)O
inactive: Potency (OV90) | Potency (PA-1) | Potency (SKOV3) | Potency (Tov-21-G) | Potency (Tov112D)

CCCCS(=O)(=O)NC(Cc1ccc(OCCCCC2CCNCC2)cc1)C(=O)O (stereo not given)
inactive: Potency (OV90) | Potency (PA-1) | Potency (SKOV3) | Potency (Tov-21-G) | Potency (Tov112D)

O=C(Cc1ccccc1)OC[C@H]1O[C@H](O[C@H]2O[C@H](CO)[C@@H](O)[C@H](O)[C@H]2O)[C@H](O)[C@@H](O)[C@@H]1O
inactive: Potency (OV90) | Potency (PA-1) | Potency (SKOV3) | Potency (Tov-21-G) | Potency (Tov112D)

C=C1[C@H](OC(C)=O)[C@H]2[C@@H](OC(C)=O)C(C)C[C@]2(OC(C)=O)C(=O)[C@H](C)/C=C/C(C)(C)C(=O)[C@H](OC(=O)C(C)C)[C@H]1OC(C)=O (stereo not given in full)
inactive: Potency (OV90) | Potency (PA-1) | Potency (SKOV3) | Potency (Tov-21-G) | Potency (Tov112D)

COc1ccc(/C=C/C(=O)O[C@@H]2[C@@H](OC(C)=O)[C@@H](OC(C)=O)[C@H](O[C@H]3[C@@H]4C=CO[C@@H](O[C@@H]5O[C@H](CO)[C@@H](O)[C@H](O)[C@H]5O)[C@@H]4[C@@]4(CO)O[C@@H]34)O[C@H]2C)cc1
inactive: Potency (OV90) | Potency (PA-1) | Potency (SKOV3) | Potency (Tov-21-G) | Potency (Tov112D)
